D1 antagonist: Antagonist of Human D 1 Dopamine Receptor: qHTS | D(1A) dopamine receptor (Homo sapiens), P21728 | HEK293 TREx D1 cells, calcium flux, dopamine EC80; active compounds read low | activity change, negative = inhibition, % at 10 µM | 360,000 tested, 3.2% active; in the data active = activity change below about -30%; note: % is set by controls: 0 for no effect and ±100 for the full control effect
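Tetracycline-induced HEK293 Trex D1 cells, force-coupled to calcium, dye-loaded; compounds added and read 180 s, then EC80 dopamine added and calcium flux tracked kinetically another 180 s.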
TRHR enhancer: qHTS for Small Molecule Agonists and Allosteric Enhancers of Human TRH Receptor: Primary Screen for Enhancers; TRHR cells, fluo-8 calcium fluorescence, EC20 TRH enhancement; enhancement, % at 2 µM; 360,000 tested, 0.66% active; AID 493056, 2011; in the data active = enhancement above about 30%; note: 0% is about no effect
Target sequence (P34981 whole entry, looked up): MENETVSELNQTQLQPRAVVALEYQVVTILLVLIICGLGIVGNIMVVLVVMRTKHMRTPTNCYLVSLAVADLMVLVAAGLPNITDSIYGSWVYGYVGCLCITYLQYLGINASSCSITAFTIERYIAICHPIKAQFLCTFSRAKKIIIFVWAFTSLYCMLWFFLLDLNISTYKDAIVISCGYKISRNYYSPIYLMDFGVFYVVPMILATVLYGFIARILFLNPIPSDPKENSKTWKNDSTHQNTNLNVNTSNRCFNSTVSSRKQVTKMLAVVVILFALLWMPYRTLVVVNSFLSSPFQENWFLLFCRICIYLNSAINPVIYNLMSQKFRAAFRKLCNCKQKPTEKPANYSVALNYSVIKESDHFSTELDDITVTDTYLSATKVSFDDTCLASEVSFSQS
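TRHR-expressing cells loaded with fluo-8 calcium dye were read kinetically (ex 480/em 530) during compound addition, then stimulated with an EC20 of TRH (10 nM final). Enhancement of the Gq-mediated intracellular calcium response was scored.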
D1 PAM: Potentiators of Human D1 Dopamine Receptor: qHTS | D(1A) dopamine receptor (Homo sapiens), P21728 | HEK293 TREx D1 cells, calcium flux, dopamine EC20 potentiation | potentiation, % at 10 µM | 360,000 tested, 0.036% active | AID 504651, 2011; in the data active = potentiation above about 30%; note: 0% is about no effect
TRHR ag: qHTS for Small Molecule Agonists and Allosteric Enhancers of Human TRH Receptor: Primary Screen for Agonists. TRHR cells, calcium flux fluo-8, FDSS agonist mode. activation, % at 2 µM. 360,000 tested, 0.18% active; note: 0% is about no effect
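TRHR-expressing cells loaded with fluo-8 calcium dye; 23 nL library compound pin-transferred, kinetic FDSS fluorescence (Ex 480/Em 530) recorded about 180 s for agonist-induced calcium release, before a 10 nM TRH EC20 addition for potentiator mode.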
D1 agonist: Allosteric Agonists of the Human D1 Dopamine Receptor: qHTS; D(1A) dopamine receptor (Homo sapiens), P21728; HEK293 T-REx D1 cells, calcium flux, agonist mode; activation, % at 2 µM; 360,000 tested, 1% active; note: 0% is about no effect
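Tetracycline-induced HEK293 TREx D1 cells, force-coupled to calcium signalling, were dye-loaded with a no-wash calcium kit. Compound was pin-added after a 10 s baseline. Fluorescence was read kinetically at 1 cycle/s for 180 s, with calcium rises flagged as agonism.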
Starred values were filed as active, the others as inactive; . = not tested or not shown; ! = not active in a repeat. Hits are enriched below; roughly 4.7% of the tested compounds scored in any of these assays. Cut-off read from the data, not from the text of the source, unless noted: active = activation above about 30%; inactive = the rest.

SMILES	D1 antagonist	TRHR enhancer	D1 PAM	TRHR ag	D1 agonist
COc1ccc(S(=O)(=O)c2cnc3cc(OC)c(OC)cc3c2N2CCCC(C)C2)cc1 (stereo not drawn)	-3	11	-9	0	8
C=CCN1C(=O)CN=C1Nc1ccc(F)cc1	1	-14	-2	0	-1
COc1cc2ccccc2cc1C(=O)OCC(=O)NC1CCS(=O)(=O)C1 (stereo not drawn)	-33*	-7	-8	0	2
Cc1cccc(C)c1NC(=O)C1CCCN(S(=O)(=O)c2c(C)noc2/C=C/N(C)C)C1 (stereo not drawn)	-8	-3	-4	-1	-2
C#CC(C)(CC)NC(=O)Cn1nnc(-c2ccc(OCc3ccccc3F)cc2)n1 (stereo not drawn)	1	-2	-5	1	4
COc1ccc([N+](=O)[O-])cc1NC(=O)c1ccccc1SC	-43*	6	-5	-2	1
CC(C)C(=O)Nc1nnc2n1CCS2	9	8	-4	0	0
COc1ccc(N(C)S(=O)(=O)c2cccc(C(=O)Nc3ccc4c(c3)OCCO4)c2)cc1	-35*	-1	-11	0	-1
CNC(=O)c1sccc1SCc1ccc(Cl)cc1Cl	11	33*	-8	-1	2
COc1ccccc1OCC(=O)N(Cc1nc(-c2ccc(Cl)cc2)no1)C(C)C	-35*	0	-5	0	1
COc1ccc(NC(=O)c2cnn(-c3ccc(F)cc3F)c2C2CCN(C(=O)OC(C)(C)C)CC2)cc1Cl	-8	2	-7	0	2
COc1ccc(OC)c(CNC(=O)c2nn(C)c3c2CSc2ccccc2-3)c1	-27	1	-2	-1	1
COc1ccc(/C=C/C(=O)Nc2ccc(-c3nnc4n3CCCCC4)cc2)c(OC)c1	-16	35*	9	0	3
CCOC(=O)/C(=C\c1ccc([N+](=O)[O-])o1)NC(=O)c1ccccc1	-36*	-7	-3	2	27
COc1ccc(NC(=O)CSc2nccn2Cc2ccccc2)c(OC)c1	-36*	1	-7	0	9
O=C1CCCN1c1ncc(S(=O)(=O)c2ccc([N+](=O)[O-])cc2)s1	-47*	-5	-4	-1	13
CC(=O)c1cn(CCOc2cc(C)ccc2C)c2ccccc12	-14	-13	-10	0	12
CCN(CC)c1ccc2c(c1)OC(N)=C(C#N)C2c1cccnc1 (stereo not drawn)	10	-3	-4	23	86*
CSc1ccccc1NC(=O)c1c(Br)cnn1C	-33*	4	3	2	1
COC(=O)c1ccc(NC(=O)CSc2ccc(-c3sc(-c4ccccc4)nc3C)nn2)cc1	-46*	1	-6	0	0
CCN1C(=NCC(C)C)N[C@@H](c2cccc(F)c2)C(C(=O)OC)=C1C	-33*!	-12	-2	1	6
CC(=O)c1ccc(C(=O)Nc2sc3c(c2C(N)=O)CCN(Cc2ccccc2)C3)cc1	-8	-3	-8	13	63*
CCC(=O)N1CCc2cc(S(=O)(=O)NC(CC(C)C)C(=O)Nc3ccc(CC)cc3)ccc21 (stereo not drawn)	-1	-2	-2	0	3
COc1ccc(Cc2nc3ccc(C(=O)N(C)Cc4cc(C)[nH]n4)cc3o2)cc1OC	-3	2	-2	0	1
O=[N+]([O-])c1ccc(N2CCN(Cc3cccc([N+](=O)[O-])c3)CC2)cc1	-40*	6	-8	0	-2
COc1ccc(CNC(=O)CCC(=O)N2CC3CCCN3c3ccccc32)cc1 (stereo not drawn)	-18	-3	-6	0	1
Cc1nc2nc(SCC(=O)N(C)Cc3ccccc3)nn2c(C)c1Cc1ccccc1Cl	-13	12	-1	0	-2
Cc1cc(C)c2c(=O)cc(C(=O)Nc3ccccc3C(F)(F)F)oc2c1	11	0	1	0	2

Assay outcomes deposited in PubChem BioAssay by National Center for Advancing Translational Sciences (NCATS).
